Results published in the supplement of paper PMC6555819.

What was measured:
Assay in all cases: PBM binding z-score (relative to random genomic background probes); higher = stronger binding; sequences stand for … in GC…GCGATTGACAGCGTAGAATGAAGG
[1] = test system: FXR:RXRa (NR concentration 270 nM, RXRa partner concentration 90 nM)
Outline: (§1)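 Random background probes are the reference for binding z-scores. These scores derive from regression-normalized fluorescence on custom Agilent 4×180K protein-binding microarrays incubated 1 h with ligand-free nuclear receptor dimers. Binding was detected with antibodies against each partner (one per run).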

[2] = test system: LXRa:RXRa (NR concentration 270 nM, RXRa partner concentration 90 nM)
Outline: as §1

[3] = test system: LXRa homodimer (NR concentration 270 nM)
Outline: as §1

[4] = test system: LXRb:RXRa (NR concentration 270 nM, RXRa partner concentration 90 nM)
Outline: as §1

[5] = test system: LXRb homodimer (NR concentration 270 nM)
Outline: as §1

[6] = test system: PPARa:RXRa (NR concentration 270 nM, RXRa partner concentration 90 nM)
Outline: as §1

[7] = test system: PPARg:RXRa (NR concentration 180 nM, RXRa partner concentration 90 nM)
Outline: as §1

[8] = test system: PPARg:RXRa 270nM:90nM, anti-RXR (NR concentration 270 nM, RXRa partner concentration 90 nM)
Outline: as §1

[9] = test system: PPARg:RXRa 30nM:10nM, anti-RXR (NR concentration 30 nM, RXRa partner concentration 10 nM)
Outline: as §1

[10] = test system: PPARg:RXRa 90nM:30nM, anti-RXR (NR concentration 90 nM, RXRa partner concentration 30 nM)
Outline: as §1

[11] = test system: PPARg:RXRa DBDmut IVT, anti-RXR (DBD mutation: RXRa K156A/R161A, NR concentration 270 nM, RXRa partner concentration 90 nM)
Outline: as §1

[12] = test system: PPARg:RXRa IVT, anti-PPARg (NR concentration 270 nM, RXRa partner concentration 90 nM)
Outline: as §1

[13] = test system: PPARg DBDmut:RXRa IVT, anti-PPARg (DBD mutation: PPARg1 K132A/R137A, NR concentration 270 nM, RXRa partner concentration 90 nM)
Outline: as §1

[14] = test system: PPARg DBDmut IVT, anti-PPARg (DBD mutation: PPARg1 K132A/R137A, NR concentration 270 nM)
Outline: as §1

[15] = test system: PPARg homodimer (NR concentration 180 nM)
Outline: as §1

[16] = test system: PXR:RXRa (NR concentration 270 nM, RXRa partner concentration 90 nM)
Outline: as §1

[17] = test system: PXR homodimer (NR concentration 270 nM)
Outline: as §1

[18] = test system: RARa:RXR (NR concentration 270 nM, RXRa partner concentration 90 nM)
Outline: as §1

[19] = test system: RARa homodimer (NR concentration 270 nM)
Outline: as §1

[20] = test system: RARb:RXRa (NR concentration 270 nM, RXRa partner concentration 90 nM)
Outline: as §1

Sequence | PBM binding z-score [1] | PBM binding z-score [2] | PBM binding z-score [3] | PBM binding z-score [4] | PBM binding z-score [5] | PBM binding z-score [6] | PBM binding z-score [7] | PBM binding z-score [8] | PBM binding z-score [9] | PBM binding z-score [10] | PBM binding z-score [11] | PBM binding z-score [12] | PBM binding z-score [13] | PBM binding z-score [14] | PBM binding z-score [15] | PBM binding z-score [16] | PBM binding z-score [17] | PBM binding z-score [18] | PBM binding z-score [19] | PBM binding z-score [20]
TCATATAGGTAAACAGTTGAAAGTCCGTAAGTTA | 1.56 | 1.2 | 0.508 | 1.15 | 0.267 | 1.76 | 1.53 | 2.91 | 3.95 | 3.49 | 4.45 | 3.32 | 1.41 | 0.905 | 1.35 | 1.03 | 0.634 | 1.35 | 1.47 | 0.681
CCTTAAGGGTCACTCCAGGTTATAGCATCGGAGT | 6.75 | 7.97 | 3.36 | 5.9 | 0.565 | 5.33 | 4.86 | 5.1 | 2.01 | 4.34 | 3.17 | 4.07 | 0.0681 | 0.102 | 2.47 | 5.59 | 0.47 | 4.49 | 0.956 | 4.97
ATATGTAGGTTAGCTGGGCTCATTCAGACTAGGC | -0.0917 | -0.146 | -0.339 | -0.294 | -0.171 | 1.98 | 2.71 | 2.34 | 0.752 | 1.5 | 6.55 | 5.57 | 1.42 | 1.63 | 0.611 | -0.0149 | -0.367 | 0.11 | 0.493 | 0.456
CTAACTAGGTCATTGACAGGACAGTGAATAGTAA | 4.3 | 3.33 | 0.788 | 2.12 | 0.469 | 5.03 | 8.17 | 6.99 | 4.79 | 6.51 | 8.21 | 8.94 | 4 | 4.56 | 0.99 | 1.52 | 0.32 | 2.14 | 0.687 | 3.66
CAAACTAGGTTACAGAGGTCAAAGTCCGTGCGTA | 6.15 | 6.43 | 7.09 | 5.72 | 2.18 | 5.82 | 7.94 | 7.19 | 5.19 | 6.82 | 7.75 | 7.64 | 1.98 | 1.29 | 4.38 | 6.32 | 7.32 | 7.03 | 2.06 | 4.44
CGTCCACGGTCAAGGTCAGTGAAAGAGACTCGAA | 2.73 | 1.71 | -0.21 | 1.6 | -0.801 | 2.61 | 0.677 | 1.15 | -0.28 | 0.438 | 0.397 | 1.53 | -0.802 | -1.07 | 1.28 | 1.69 | 0.177 | 2.2 | 0.0153 | 4.28
AGAACGAGGGGAATGAGTTGATAGCACGGGTGGC | -0.0217 | -0.0133 | -0.00891 | -0.228 | 0.0514 | 0.192 | 0.861 | -0.0385 | -0.193 | -0.152 | 1.5 | 0.636 | 0.108 | 0.301 | 0.561 | -0.115 | 0.264 | 0.125 | 0.109 | 0.142
TCATATAGGTAAAGGTGAACGTCGAACGATATGA | 1.01 | 1.27 | -0.125 | 1.25 | -0.0636 | 3.18 | 4.94 | 4.76 | 4.7 | 5.08 | 3.97 | 4.38 | 1.68 | 1.19 | 1.37 | 0.966 | 0.23 | 1.74 | 0.665 | 2.09
TCTTGTAAATCAGCAGGTTAAGAAAGCTGGCCAA | 0.256 | 0.519 | -0.233 | 0.511 | -0.113 | 0.935 | -0.661 | 1.45 | 3.06 | 2.45 | 1.8 | -0.234 | -0.435 | -0.222 | 0.0187 | 0.477 | -0.284 | 0.789 | 0.26 | 0.224
GCGACGGGGGCAAAGCAGGTTACCATAAGGTTGG | 3.46 | 4.5 | 0.414 | 4.42 | 5.27 | 4 | 1.96 | 3.58 | 1.84 | 3.04 | 2.39 | 4.59 | 4.08 | 8.05 | 1.37 | 3.8 | 1.1 | 2.78 | 0.26 | 2.88
ATATTTAGGTTAGCTGGGGTCATTCAGACTAGGC | 4.36 | 5.53 | 3.69 | 4.89 | 2.59 | 4.96 | 4.2 | 4.63 | 1.88 | 3.88 | 5.87 | 4.88 | 2.64 | 2.22 | 3.24 | 6.14 | 5.08 | 5.14 | 3.11 | 3.21
TCTCGGAGGACACGAAGGTCAGAGCTTTCCAGAG | 1.16 | 1.13 | -0.0274 | 0.923 | -1.06 | 1.98 | 0.444 | 1.45 | 2.1 | 1.96 | 1.65 | 0.886 | -0.279 | -1.37 | 0.322 | 1.97 | 0.404 | 2.05 | -0.212 | 3.38
ATCTCTAGCTAACCAAGTTCAGTGAATGCCGAAC | -0.0786 | 0.353 | 0.78 | 0.261 | 0.798 | -0.0272 | -0.107 | -0.251 | -0.294 | -0.0743 | -0.58 | -0.0463 | 0.368 | 0.475 | 0.651 | 1.32 | 1.49 | 0.181 | 0.128 | 0.746
TCATATAGGTAACACAGGTGAAAGTCGGCATCTA | 1.43 | 1.43 | 0.437 | 1.22 | 0.437 | 2.4 | 2.36 | 3.3 | 4.15 | 3.83 | 4.65 | 4.09 | 0.968 | 1.6 | 1.38 | 1.15 | 0.735 | 1.5 | 1.19 | 1
